# Experimental data published in ChEMBL document CHEMBL3988442, “University of Dundee, Small-Polar-MMV Screening Library” (2021).
# Molecular target: T1, Aspartate--tRNA(Asp/Asn) ligase (Mycobacterium tuberculosis (strain ATCC 25618 / H37Rv)) (UniProt P9WFW3); also: in the data most compounds retested in dose-response had high values
# T1 sequence (whole entry): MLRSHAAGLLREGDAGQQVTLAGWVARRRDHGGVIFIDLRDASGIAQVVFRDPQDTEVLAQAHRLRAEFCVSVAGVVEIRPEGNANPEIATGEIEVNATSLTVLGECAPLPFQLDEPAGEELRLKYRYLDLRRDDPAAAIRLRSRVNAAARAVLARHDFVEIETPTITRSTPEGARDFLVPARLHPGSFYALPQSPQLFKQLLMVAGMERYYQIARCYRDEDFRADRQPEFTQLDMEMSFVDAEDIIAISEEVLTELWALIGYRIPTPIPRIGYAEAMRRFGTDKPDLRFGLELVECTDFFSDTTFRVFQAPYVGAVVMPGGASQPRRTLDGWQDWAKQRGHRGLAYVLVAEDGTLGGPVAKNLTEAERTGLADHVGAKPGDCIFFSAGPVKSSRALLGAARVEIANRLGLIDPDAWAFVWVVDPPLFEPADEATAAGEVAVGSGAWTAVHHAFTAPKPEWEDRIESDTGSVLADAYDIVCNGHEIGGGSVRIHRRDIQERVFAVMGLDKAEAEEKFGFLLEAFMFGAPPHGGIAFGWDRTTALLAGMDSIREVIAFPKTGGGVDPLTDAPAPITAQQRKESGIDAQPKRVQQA
# Assay: Assay for Asp RNA synthetase-1 from Mycobacterium tuberculosis
# Assay type: functional
# Parameters: scale not given: direction of the effect not stated beside the values
# Settings: 30 µM
row,SMILES,Percent Effect
1,COCC1COCCC12CCN(C(=O)CCOc1ccccc1)CC2 (stereo not drawn),1.23%
2,COc1ccc(CN2C[C@@H]3COC[C@]3(COc3cccnc3)C2)cc1,-3.56%
3,Cc1nc(CN2CCC3(CCCN(Cc4cnn(C)c4)C3)C2=O)cs1 (stereo not drawn),-3.23%
4,CC(C)(C)OC(=O)N1CCN(C(=O)c2sccc2C2CC2)CC1,-2.9%
5,c1csc(-c2noc(CCCN3CCCC3Cn3cccn3)n2)c1 (stereo not drawn),-1.67%
6,Cc1cc(C)n(CC2CCCN2C(=O)c2ccc(C(N)=O)cn2)n1 (stereo not drawn),-3.07%
7,CCC1CN(CC(=O)N2CCC2)CCN1CCOC (stereo not drawn),7.2%
8,Cn1cccc1CN1CCC2(CCCN(C(=O)Cc3cccnc3)C2)C1 (stereo not drawn),4.47%
9,COc1c(C2CCCN2CC(=O)Nc2nc(C)cs2)c(C)nn1C (stereo not drawn),-3%
10,COc1ncccc1CN1Cc2nnn(C)c2C(COCC2CC2)C1 (stereo not drawn),4.09%
11,COc1nn(C)c2c1CCCN(C(=O)c1ccccc1)C2,-0.268%
12,CC(C)c1ncc2c(n1)CN(Cc1nc(Cc3ccccc3)no1)CC2,-4.05%
13,Cc1occc1C(=O)N1CCC2(CCC2NC(=O)c2ccn(C)c2)CC1 (stereo not drawn),-3.29%
14,CCN1C[C@@H]2[C@@H](OC)CCN(S(=O)(=O)c3ccccc3F)[C@@H]2C1,-3.02%
15,COc1ccc(C2CCCN2C(=O)c2cc3c([nH]c2=O)CCC3)cc1 (stereo not drawn),3.11%
16,Cn1c(CN2CCN(CC3CC3)CC2)nnc1C1CCC1,8.05%
17,CC1CCN(c2ncc3c(n2)CN(c2ccccc2)C3=O)CC1,3.06%
18,CCc1nc(C)c(C(=O)NCCN2CCN(C(C)=O)CC2)s1,0.0694%
19,Cc1nc(-c2ccccc2)n(CC(=O)N(C(C)C)C(C)C)n1,4.15%
20,CCn1cc2c(n1)CN(CC1CC1)CC2COCC1CC1 (stereo not drawn),-2.72%

row,SMILES,Percent Effect
1,Cc1cccc(N2CCN(C(=O)CN3CCN(CCO)CC3)CC2)c1,1.98%
2,Cc1nc(C2CCCN2CCCS(=O)(=O)N(C)C)no1 (stereo not drawn),-1.34%
3,COc1cccc(CCC(=O)N2CCCCC2Cn2cccn2)c1 (stereo not drawn),1.44%
4,COCCC(=O)N1CCc2cc(Cl)cc(Cl)c2C1,1.46%
5,Cc1cc(C)n(CC2CCCCN2CCCS(N)(=O)=O)n1 (stereo not drawn),-7.33%
6,CC(=O)N1CCN(S(=O)(=O)c2ccc(C)c(F)c2)CC1,-1.95%
7,CN(C)CCN(Cc1cccc(C(F)(F)F)c1)C(=O)c1cc[nH]n1,0.947%
8,CN1CCCN(C[C@@H]2CN(C(=O)CCC3CCCC3)C[C@@H]2CO)CC1,6.99%
9,CC(C)n1ccnc1C1CCN(C(=O)c2cc[nH]n2)CC1,-0.496%
10,CCc1ccccc1-n1cc(O)c(C(=O)N2CCCCC2)n1,1.02%
11,Cc1ccc(C(=O)NC(CN2CCCC2=O)c2ccccc2)c(=O)[nH]1 (stereo not drawn),-6.44%
12,O=C(COc1cccc2c1CCC2=O)NCCSc1ccccc1,3.02%
13,CCN(CC)C(=O)c1nnn(Cc2ccccc2)c1OC,0.348%
14,Cc1nnc2n1CCN(CCC(=O)Nc1sccc1C#N)C2,1.26%
15,O=C(O)C1(Cc2ccccc2Cl)CCN(c2ncccc2F)CC1,2.22%
16,Cc1cc2ccccc2n1CCC(=O)NCc1ncc[nH]1,-0.164%
17,COCCCN(C)Cc1nc2c(cnn2C)c(=O)[nH]1,-1.71%
18,Cn1cccc1C(=O)N1CCN(CC2CC2)c2ncccc2C1,2.01%
19,Cc1cnn(C(C)C2CC2)c1NC(=O)c1cnccn1 (stereo not drawn),-3.45%

# Molecular target: Shiga toxin 2 (Escherichia coli O157:H7) (UniProt P09385+P09386)
# Assay: E. coli 0.157:H7 Shiga Toxin SOP - stx2 screening assay
# Assay type: functional
# Parameters: scale not given: direction of the effect not stated beside the values
# Settings: 30 µM
row,SMILES,Percent Effect
1,COCC1COCCC12CCN(C(=O)CCOc1ccccc1)CC2 (stereo not drawn),0.928%
2,COc1ccc(CN2C[C@@H]3COC[C@]3(COc3cccnc3)C2)cc1,-5.5%
3,Cc1nc(CN2CCC3(CCCN(Cc4cnn(C)c4)C3)C2=O)cs1 (stereo not drawn),-23.7%
4,CC(C)(C)OC(=O)N1CCN(C(=O)c2sccc2C2CC2)CC1,-0.841%
5,c1csc(-c2noc(CCCN3CCCC3Cn3cccn3)n2)c1 (stereo not drawn),15.3%
6,Cc1cc(C)n(CC2CCCN2C(=O)c2ccc(C(N)=O)cn2)n1 (stereo not drawn),-49.3%
7,CCC1CN(CC(=O)N2CCC2)CCN1CCOC (stereo not drawn),9.62%
8,Cn1cccc1CN1CCC2(CCCN(C(=O)Cc3cccnc3)C2)C1 (stereo not drawn),-14.5%
9,COc1c(C2CCCN2CC(=O)Nc2nc(C)cs2)c(C)nn1C (stereo not drawn),-14.6%
10,COc1ncccc1CN1Cc2nnn(C)c2C(COCC2CC2)C1 (stereo not drawn),-10.1%
11,COc1nn(C)c2c1CCCN(C(=O)c1ccccc1)C2,-9.13%
12,CC(C)c1ncc2c(n1)CN(Cc1nc(Cc3ccccc3)no1)CC2,-0.282%
13,Cc1occc1C(=O)N1CCC2(CCC2NC(=O)c2ccn(C)c2)CC1 (stereo not drawn),13.8%
14,CCN1C[C@@H]2[C@@H](OC)CCN(S(=O)(=O)c3ccccc3F)[C@@H]2C1,0.716%
15,COc1ccc(C2CCCN2C(=O)c2cc3c([nH]c2=O)CCC3)cc1 (stereo not drawn),-10%
16,Cn1c(CN2CCN(CC3CC3)CC2)nnc1C1CCC1,-37.5%
17,CC1CCN(c2ncc3c(n2)CN(c2ccccc2)C3=O)CC1,-36.5%
18,CCc1nc(C)c(C(=O)NCCN2CCN(C(C)=O)CC2)s1,-21.7%
19,Cc1nc(-c2ccccc2)n(CC(=O)N(C(C)C)C(C)C)n1,23.2%
20,CCn1cc2c(n1)CN(CC1CC1)CC2COCC1CC1 (stereo not drawn),-2.1%

row,SMILES,Percent Effect
1,Cc1cccc(N2CCN(C(=O)CN3CCN(CCO)CC3)CC2)c1,0.874%
2,Cc1nc(C2CCCN2CCCS(=O)(=O)N(C)C)no1 (stereo not drawn),-7.71%
3,COc1cccc(CCC(=O)N2CCCCC2Cn2cccn2)c1 (stereo not drawn),22.5%
4,COCCC(=O)N1CCc2cc(Cl)cc(Cl)c2C1,-18.1%
5,Cc1cc(C)n(CC2CCCCN2CCCS(N)(=O)=O)n1 (stereo not drawn),-48%
6,CC(=O)N1CCN(S(=O)(=O)c2ccc(C)c(F)c2)CC1,-12.2%
7,CN(C)CCN(Cc1cccc(C(F)(F)F)c1)C(=O)c1cc[nH]n1,-18.8%
8,CN1CCCN(C[C@@H]2CN(C(=O)CCC3CCCC3)C[C@@H]2CO)CC1,-19.6%
9,CC(C)n1ccnc1C1CCN(C(=O)c2cc[nH]n2)CC1,14.3%
10,CCc1ccccc1-n1cc(O)c(C(=O)N2CCCCC2)n1,31%
11,Cc1ccc(C(=O)NC(CN2CCCC2=O)c2ccccc2)c(=O)[nH]1 (stereo not drawn),2.19%
12,O=C(COc1cccc2c1CCC2=O)NCCSc1ccccc1,-30.6%
13,CCN(CC)C(=O)c1nnn(Cc2ccccc2)c1OC,3.85%
14,Cc1nnc2n1CCN(CCC(=O)Nc1sccc1C#N)C2,22.9%
15,O=C(O)C1(Cc2ccccc2Cl)CCN(c2ncccc2F)CC1,-10.7%
16,Cc1cc2ccccc2n1CCC(=O)NCc1ncc[nH]1,4.66%
17,COCCCN(C)Cc1nc2c(cnn2C)c(=O)[nH]1,-15.2%
18,Cn1cccc1C(=O)N1CCN(CC2CC2)c2ncccc2C1,-11.1%
19,Cc1cnn(C(C)C2CC2)c1NC(=O)c1cnccn1 (stereo not drawn),-3.84%
